About 79,000 compounds went through this panel and 15% of them were active in at least one assay; those are over-represented in the sample as a whole. Active and inactive are the calls of the source. Rule as the data show it: active = growth inhibition above about 70%; inactive = the rest.
Assays:
[1] = NCI Yeast Anticancer Drug Screen. Data for the rad52 strain (AID 147);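 also: 0% = growth of vehicle-treated control cultures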; details: S. cerevisiae rad52 mutant growth inhibition, active compounds read high
Outline: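 Compounds are applied to a genetically defined yeast strain lacking normal DNA damage repair, and inhibition of growth is expressed relative to cultures given vehicle only.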

[2] = NCI Yeast Anticancer Drug Screen. Data for the wt1 strain (AID 149);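 also: 0% = growth of vehicle-treated wt1 cultures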; details: S. cerevisiae wt1 strain (SPY 50644) growth inhibition, active compounds read high
Outline: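 Each compound is tested on wt1 yeast and the loss of growth versus vehicle gives the inhibition value.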

[3] = NCI Yeast Anticancer Drug Screen. Data for the rad50EPP+ strain (AID 151);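 also: 0% = growth of vehicle-treated control cultures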; details: S. cerevisiae rad50 mutant strain, active compounds read high
Outline: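 Compounds were applied to the rad50EPP+ yeast strain, which bears a defined DNA repair alteration, and growth inhibition was determined relative to vehicle-treated cultures.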

[4] = NCI Yeast Anticancer Drug Screen. Data for the mgt1 strain (AID 153); details: S. cerevisiae mgt1 mutant growth inhibition, active compounds read high
Outline: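 Strain: mgt1 yeast, one of a set carrying defined DNA damage repair or cell cycle control alterations. Compound-treated growth compared with vehicle.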

[5] = NCI Yeast Anticancer Drug Screen. Data for the rad50 strain (AID 155);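 also: 0% = growth of vehicle-only cultures of the same strain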; details: S. cerevisiae rad50 strain growth inhibition, active compounds read high
Outline: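 Vehicle-treated cultures provide the reference for the growth inhibition reported for compound-exposed, repair-deficient yeast.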

[6] = NCI Yeast Anticancer Drug Screen. Data for the mec2-1 strain (AID 157); details: S. cerevisiae mec2-1 strain, active compounds read high
Outline: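 Strain: mec2-1 (DNA repair/cell cycle alteration). Compound exposure, then growth measured; inhibition expressed relative to vehicle.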

[7] = NCI Yeast Anticancer Drug Screen. Data for the rad14 strain (AID 159);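 also: 0% = growth of vehicle-treated control cultures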; details: S. cerevisiae rad14 strain growth inhibition, active compounds read high
Outline: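 Inhibition of growth is reported for a repair-deficient yeast mutant following compound treatment, calculated relative to cultures that received vehicle.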

[8] = NCI Yeast Anticancer Drug Screen. Data for the sgs1 mgt1 strain (AID 161);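 also: 0% = growth of cultures given vehicle only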; details: S. cerevisiae sgs1 mgt1 strain, active compounds read high
Outline: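 Test agents were incubated with a DNA-repair-mutant yeast strain. Growth was then read and compared against vehicle-treated controls.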

[9] = NCI Yeast Anticancer Drug Screen. Data for the CLN2oe strain (AID 163);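 also: 0% = growth of vehicle-only control cultures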; details: S. cerevisiae CLN2oe strain, active compounds read high
Outline: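 Growth of a genetically modified yeast strain is measured after compound exposure and compared with cultures given vehicle alone.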

[10] = NCI Yeast Anticancer Drug Screen. Data for the cln2 rad14 strain (AID 165);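 also: 0% = growth equal to vehicle treated cultures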; details: S. cerevisiae cln2 rad14 strain, active compounds read high
Outline: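 Compounds are applied to the cln2 rad14 yeast strain, and growth is then compared with that of vehicle-treated cultures to give inhibition.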

[11] = NCI Yeast Anticancer Drug Screen. Data for the bub3 strain (AID 167); details: S. cerevisiae bub3 mutant strain, active compounds read high
Outline: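 Mutant yeast screening strain plus compound; vehicle-treated cultures serve as the 0% inhibition reference.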

[12] = NCI Yeast Anticancer Drug Screen. Data for the mlh1 strain (AID 171);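 also: 0% = growth of vehicle-treated control cultures of the same strain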; details: S. cerevisiae mlh1 strain growth inhibition, active compounds read high
Outline: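 Growth of the mutant yeast strain after compound exposure, expressed as inhibition relative to vehicle-only controls.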

[13] = NCI Yeast Anticancer Drug Screen. Data for the sgs1 strain (AID 173);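 also: 0% = growth of vehicle-only control cultures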; details: S. cerevisiae sgs1 mutant, active compounds read high
Outline: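 Growth of a yeast strain bearing a defined genetic alteration is measured after compound treatment. Inhibition is expressed relative to vehicle-only controls.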

[14] = NCI Yeast Anticancer Drug Screen. Data for the mlh1 rad18 strain (AID 175); details: S. cerevisiae mlh1 rad18 strain growth inhibition, active compounds read high
Outline: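 Read-out is yeast growth inhibition, calculated against vehicle-only controls. The compound was applied to a strain engineered with DNA damage repair alterations.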

[15] = NCI Yeast Anticancer Drug Screen. Data for the rad18 strain (AID 177); details: S. cerevisiae rad18 mutant growth inhibition, active compounds read high
Outline: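 Growth of the mutant yeast strain after compound exposure, normalised to vehicle-only cultures.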

[16] = at 5.0 µM (retest, dose inferred, filed as 0.5)
[17] = at 50.0 µM (retest, dose inferred, filed as 5.0)

Measured: growth inhibition

Cc1ccc(Cl)cc1NC(=O)OCCN(C)C(=O)Nc1cc(Cl)ccc1C
inactive: [1]; at 1.2 µM 7% | [1]; at 3.7 µM -12% | [1]; at 11.0 µM -36% | [1]; at 33.0 µM -21% | [1]; at 100.0 µM -1% | [2]; at 1.2 µM -30% | [2]; at 3.7 µM -35% | [2]; at 11.0 µM -38% | [2]; at 33.0 µM -30% | [2]; at 100.0 µM 34% | [3]; at 1.2 µM -26% | [3]; at 3.7 µM -20% | [3]; at 11.0 µM -14% | [3]; at 33.0 µM -6% | [3]; at 100.0 µM -11% | [4]; at 1.2 µM -29% | [4]; at 3.7 µM -28% | [4]; at 11.0 µM -29% | [4]; at 33.0 µM -24% | [4]; at 100.0 µM 2% | [5]; at 1.2 µM -26% | [5]; at 3.7 µM -34% | [5]; [16] 57% | [5]; at 11.0 µM -35% | [5]; at 33.0 µM -31% | [5]; at 100.0 µM 19% | [6]; at 1.2 µM -28% | [6]; at 3.7 µM -34% | [6]; [16] 57% | [6]; at 11.0 µM -36% | [6]; at 33.0 µM -31% | [6]; at 50.0 µM 61% | [6]; at 100.0 µM -21% | [7]; at 1.2 µM -26% | [7]; at 3.7 µM -25% | [7]; at 11.0 µM -31% | [7]; at 33.0 µM -39% | [7]; at 100.0 µM -15% | [8]; [16] -29% | [8]; [17] 32% | [8]; at 50.0 µM 37.6% | [9]; at 1.2 µM -48% | [9]; at 3.7 µM -28% | [9]; at 11.0 µM -48% | [9]; at 33.0 µM -33% | [9]; at 100.0 µM -26% | [10]; [16] 17% | [11]; at 1.2 µM -39% | [11]; at 3.7 µM -39% | [11]; [16] 13% | [11]; at 11.0 µM -42% | [11]; at 33.0 µM -36% | [11]; [17] 56% | [11]; at 50.0 µM 46.9% | [11]; at 100.0 µM 13% | [12]; at 1.2 µM -24% | [12]; at 3.7 µM -36% | [12]; at 11.0 µM -33% | [12]; at 33.0 µM -30% | [12]; at 100.0 µM 11% | [13]; at 1.2 µM -22% | [13]; at 3.7 µM -21% | [13]; at 11.0 µM -23% | [13]; at 33.0 µM -15% | [13]; at 100.0 µM 8% | [14]; [16] 45% | [14]; at 50.0 µM 62% | [15]; at 1.2 µM -27% | [15]; at 3.7 µM -35% | [15]; at 11.0 µM -33% | [15]; at 33.0 µM -37% | [15]; at 100.0 µM 15%
active: [5]; [17] 95% | [5]; at 50.0 µM 86% | [6]; [17] 93% | [10]; [17] 75% | [10]; at 50.0 µM 85.1% | [14]; [17] 98%

CCO/C(C)=C(/C#N)C(N)=S
inactive: [1]; at 1.2 µM -1% | [1]; at 3.7 µM -1% | [1]; at 11.0 µM -1% | [1]; at 33.0 µM -2% | [1]; at 100.0 µM 3% | [2]; at 1.2 µM -1% | [2]; at 3.7 µM -2% | [2]; at 11.0 µM 0% | [2]; at 33.0 µM 0% | [2]; at 100.0 µM 1% | [3]; at 1.2 µM -3% | [3]; at 3.7 µM -6% | [3]; at 11.0 µM -11% | [3]; at 33.0 µM -16% | [3]; at 100.0 µM 2% | [4]; at 1.2 µM -2% | [4]; at 3.7 µM -4% | [4]; at 11.0 µM -5% | [4]; at 33.0 µM 14% | [4]; at 100.0 µM 0% | [5]; at 1.2 µM 1% | [5]; at 3.7 µM -1% | [5]; [16] 13% | [5]; at 11.0 µM -1% | [5]; at 33.0 µM 0% | [5]; [17] 67% | [5]; at 50.0 µM 60% | [5]; at 100.0 µM 2% | [6]; at 1.2 µM -2% | [6]; at 3.7 µM 1% | [6]; [16] 3% | [6]; at 11.0 µM -1% | [6]; at 33.0 µM -1% | [6]; [17] 2% | [6]; at 50.0 µM 35.5% | [6]; at 100.0 µM 1% | [7]; at 1.2 µM -2% | [7]; at 3.7 µM -2% | [7]; at 11.0 µM 0% | [7]; at 33.0 µM 0% | [7]; at 100.0 µM 4% | [8]; [16] -9% | [8]; at 50.0 µM 40.3% | [9]; at 1.2 µM -3% | [9]; at 3.7 µM -4% | [9]; at 11.0 µM -1% | [9]; at 33.0 µM -8% | [9]; at 100.0 µM -11% | [10]; [16] 5% | [10]; [17] 21% | [11]; at 1.2 µM -4% | [11]; at 3.7 µM -3% | [11]; [16] 4% | [11]; at 11.0 µM -3% | [11]; at 33.0 µM -7% | [11]; at 100.0 µM -4% | [12]; at 1.2 µM -2% | [12]; at 3.7 µM -3% | [12]; at 11.0 µM -1% | [12]; at 33.0 µM -3% | [12]; at 100.0 µM 0% | [13]; at 1.2 µM -1% | [13]; at 3.7 µM 3% | [13]; at 11.0 µM 1% | [13]; at 33.0 µM 3% | [13]; at 100.0 µM 6% | [14]; [16] 3% | [14]; at 50.0 µM 42.9% | [15]; at 1.2 µM 0% | [15]; at 3.7 µM -1% | [15]; at 11.0 µM 7% | [15]; at 33.0 µM -1% | [15]; at 100.0 µM 4%
active: [8]; [17] 73% | [10]; at 50.0 µM 85.3% | [11]; [17] 70% | [11]; at 50.0 µM 74.7% | [14]; [17] 84%

CC(=O)Nc1ccc2c(c1)Cc1cc(N=C3C=CC(=O)O3)ccc1-2
active: [1]; at 11.0 µM 85% | [1]; at 33.0 µM 99% | [1]; at 100.0 µM 99% | [2]; at 33.0 µM 99% | [2]; at 100.0 µM 99% | [3]; at 3.7 µM 77% | [3]; at 11.0 µM 96% | [3]; at 33.0 µM 99% | [3]; at 100.0 µM 99% | [4]; at 33.0 µM 99% | [4]; at 100.0 µM 99% | [5]; at 11.0 µM 81% | [5]; at 33.0 µM 99% | [5]; [17] 99% | [5]; at 100.0 µM 99%
inactive: [1]; at 1.2 µM 11% | [1]; at 3.7 µM 27% | [2]; at 1.2 µM 0% | [2]; at 3.7 µM 14% | [2]; at 11.0 µM 41% | [3]; at 1.2 µM 37% | [4]; at 1.2 µM 9% | [4]; at 3.7 µM 19% | [4]; at 11.0 µM 67% | [5]; at 1.2 µM 9% | [5]; at 3.7 µM 31% | [5]; [16] 60% | [5]; at 50.0 µM 28.6% | [6]; at 1.2 µM 19% | [6]; at 3.7 µM 31%
